Consider five compounds from PubChem BioAssay (EPA / NIEHS).

Results filed as inconclusive are left out. Activity calls are given as the source filed them. How the source made its calls, unless noted: active means hit-call score of the fitted dose curve at least 0.9, where 1 is the maximum; inactive means score below 0.9.

Assay [1] can be described thus: ATG_TGFb_CIS: Attagene CIS-FACTORIAL HepG2 Assay for human Transforming Growth Factor (TGF) (AID 2282967). Particulars: HepG2 Attagene CIS TGFb reporter, mRNA transcription; actives raise or lower the signal. Summed up: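 Readout: fluorescently labeled reporter cDNA fragments resolved by capillary electrophoresis after RT-PCR. Transfected HepG2 cells dosed for 24 h; endogenous TF activity at TGFB1-linked cis element; gain or loss fitted relative to DMSO.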

Assay [2] in a line: ATG_VDRE_CIS: Attagene CIS-FACTORIAL HepG2 Assay for human Vitamin D Receptor Element (VDRE) (AID 2282968). Particulars: HepG2 VDRE cis-reporter transcription, actives raise or lower the signal. Summed up:
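RT-PCR/CE readout of reporter mRNA; HepG2, transient transfection, 24 h dosing; DMSO baseline; bidirectional analysis.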

Assay [3] addresses Nuclear receptor subfamily 1 group I member 3 (Homo sapiens) (UniProt Q14994). Kind of assay: ATG_CAR_TRANS: Attagene TRANS-FACTORIAL HepG2 Assay for human Constitutive Androstane Receptor (CAR) (AID 2282969; active means hit-call score of the fitted dose curve at least 0.9, where 1 is the maximum;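 further: activators raise reporter mRNA above DMSO so AC50 marks induction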). Particulars: HepG2 Attagene TRANS-FACTORIAL CAR reporter. In a few lines: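 HepG2 cells transiently transfected with multiplexed GAL4-UAS reporter units expressing chimeric NR-Gal4 proteins; compound exposure 24 h. Reporter mRNA measured by RT-PCR, 6-FAM labelling, HpaI digestion and capillary electrophoresis; gain-of-signal fitted against DMSO baseline.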

The target in assay [4] is X-box-binding protein 1 (Homo sapiens) (UniProt P17861). Kind of assay: ATG_Xbp1_CIS: Attagene CIS-FACTORIAL HepG2 Assay for human X-box Binding Protein 1 (XBP1) (AID 2282972). Particulars: HepG2 XBP1 cis-element reporter, Attagene multiplex; actives raise or lower the signal. Summed up: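 HepG2 cells transiently transfected with multiple cis-element reporter units report endogenous TF activity; 24 h exposure, then reporter mRNA measured by RT-PCR, 6-FAM labelling, HpaI digestion and capillary electrophoresis. Bidirectional fitting versus DMSO.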
Chain of X-box-binding protein 1 (Homo sapiens) (P17861 whole entry, looked up): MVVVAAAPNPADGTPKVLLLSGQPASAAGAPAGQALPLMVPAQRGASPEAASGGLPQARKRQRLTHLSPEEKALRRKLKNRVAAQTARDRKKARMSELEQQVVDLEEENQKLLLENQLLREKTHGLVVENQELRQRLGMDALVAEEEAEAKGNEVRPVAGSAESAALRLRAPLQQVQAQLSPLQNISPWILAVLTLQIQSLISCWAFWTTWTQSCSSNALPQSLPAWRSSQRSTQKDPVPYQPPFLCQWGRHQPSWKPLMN

The target of assay [5] is Estrogen-related receptor gamma (Homo sapiens) (UniProt P62508). Kind of assay: ATG_ERRg_TRANS: Attagene TRANS-FACTORIAL HepG2 Assay for human Estrogen-Related Receptor gamma (ERRg) (AID 2282977; active means hit-call score of the fitted dose curve at least 0.9, where 1 is the maximum;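 further: hits increase reporter signal over DMSO so potencies reflect activators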). Particulars: HepG2 Attagene TRANS reporter, ERRg transactivation. In a few lines: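 HepG2 cells transiently transfected with multiplexed GAL4-UAS reporter units driven by chimeric NR-Gal4 proteins; 24 h exposure. Reporter mRNA quantified by RT-PCR, fluorescent labelling, HpaI digestion and capillary electrophoresis; gain of signal vs DMSO.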

Assay [6] is described as follows: ATG_M_06_TRANS: Attagene TRANS-FACTORIAL HepG2 Assay for M06 Transcription Factor (Internal Marker) (AID 2282983; active means hit-call score of the fitted dose curve at least 0.9, where 1 is the maximum). Particulars: HepG2 Attagene TRANS M06 internal marker reporter. In a few lines:
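Transfect HepG2 with MRTUs → dose compounds 24 h → isolate RNA, oligo(dT) RT → PCR with reporter primers → 6-FAM primer extension → HpaI digest → CE fragment analysis. Positive direction vs DMSO.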

Assay [7] in a line: ATG_M_32_TRANS: Attagene TRANS-FACTORIAL HepG2 Assay for M32 Transcription Factor (Internal Marker) (AID 2282984; active means hit-call score of the fitted dose curve at least 0.9, where 1 is the maximum;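 further: transcript level of a background control reporter unit measured by RT-PCR and capillary electrophoresis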). Particulars: HepG2 Attagene TRANS M32 internal marker reporter. Summed up: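 Human hepatoma HepG2, transient MRTU transfection, 24 h treatment. RNA → RT-PCR → fluorescent primer extension → HpaI digest (2 h, 37 C) → CE. Positive-direction fit vs DMSO.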
Assay [8] has as its target Nuclear receptor subfamily 4 group A member 2 (Homo sapiens) (UniProt P43354). The assay can be described thus: ATG_NURR1_TRANS: Attagene TRANS-FACTORIAL HepG2 Assay for human Nuclear Receptor Related Protein 1 (NURR1) (AID 2282985; active means hit-call score of the fitted dose curve at least 0.9, where 1 is the maximum). Particulars: HepG2 Attagene TRANS reporter, mRNA readout. Summed up: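 After 24 h chemical dosing, total RNA from transiently transfected HepG2 cells was reverse-transcribed and reporter cDNA PCR-amplified, FAM-labelled and analysed by capillary electrophoresis. Activity fitted in positive direction, DMSO as negative control.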

Assay [9] addresses Transcriptional activator Myb (Homo sapiens) (UniProt P10242). Kind of assay: ATG_Myb_CIS: Attagene CIS-FACTORIAL HepG2 Assay for human Myeloblastosis (Myb) Proto-Oncogene Transcription Factor (AID 2282986). Particulars: HepG2 Attagene CIS-FACTORIAL Myb reporter transcription; actives raise or lower the signal. In a few lines: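 HepG2, transient MRTU transfection (cis-element promoters, endogenous TF activity), 24 h compound exposure. Readout: reporter mRNA via RT-PCR, 6-FAM labeling, HpaI digest, capillary electrophoresis. Gain/loss fit vs DMSO.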

For assay [10], the target named is Nuclear respiratory factor 1 (Homo sapiens) (UniProt Q16656). The assay can be described thus: ATG_NRF1_CIS: Attagene CIS-FACTORIAL HepG2 Assay for human Nuclear Respiratory Factor 1 (NRF1) Orphan Gene (AID 2282987). Particulars: HepG2 NRF1 cis-element reporter, Attagene multiplex; actives raise or lower the signal. In a few lines:
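Endogenous NRF1-driven reporter transcription measured in transiently transfected human HepG2 liver cells. Readout: reporter mRNA by RT-PCR and capillary electrophoresis with fluorescence detection, 24 h post-dosing. Gain or loss of signal fitted relative to DMSO baseline.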

Assay [11] in a line: ATG_NFI_CIS: Attagene CIS-FACTORIAL HepG2 Assay for human Nuclear Factor I (NFI) (AID 2282989). Particulars: HepG2 cis-regulatory reporter, NFI response element transcription; actives raise or lower the signal. In a few lines:
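Read-out: reporter mRNA via RT-PCR plus capillary electrophoresis with fluorescence detection. Transiently transfected HepG2 (endogenous TF activity on cis promoters), 24 h compound exposure; gain or loss of signal fitted against DMSO.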

Assay [12] concerns the target Myc proto-oncogene protein (Homo sapiens) (UniProt P01106). Kind of assay: ATG_Myc_CIS: Attagene CIS-FACTORIAL HepG2 Assay for human Myelocytomatosis (Myc) Proto-Oncogene Transcription Factor (AID 2282990). Particulars: HepG2, Attagene cis-reporter transcription factor activity; actives raise or lower the signal. Summed up: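 HepG2 cells transiently transfected with multiple cis-promoter-driven reporter transcription units, so endogenous TF activity is read. After 24 h compound exposure, reporter mRNA was quantified by RT-PCR, 6-FAM labelling, HpaI digestion and capillary electrophoresis; bidirectional fit versus DMSO.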

Assay [13] can be described thus: ATG_TAL_CIS: Attagene CIS-FACTORIAL HepG2 Assay for human TAL Basal Promoter (AID 2282966).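 Further: background control endpoint measuring basal TAL promoter reporter mRNA not a specific factor.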 Particulars: HepG2 Attagene cis-factorial TAL promoter reporter; actives raise or lower the signal. In a few lines:
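Fluorescence of labelled reporter cDNA fragments, resolved by capillary electrophoresis, gave the readout. Human HepG2 liver cells carried transiently transfected cis-element reporter units and were treated for 24 hours; activity was fitted bidirectionally against DMSO.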

Assay [14] deals with Glucocorticoid receptor (Homo sapiens) (UniProt P04150). Kind of assay: ATG_GR_TRANS: Attagene TRANS-FACTORIAL HepG2 Assay for human Glucocorticoid Receptor (GR) (AID 2282978; active means hit-call score of the fitted dose curve at least 0.9, where 1 is the maximum;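 further: activators score as hits since higher reporter transcript over DMSO is fitted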). Particulars: HepG2 Attagene TRANS GR reporter, mRNA transcription. Summed up: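 Transient MRTU transfection of HepG2 (GAL4-UAS reporters, exogenous NR-GAL4 chimeras), 24 h dosing. Readout: reporter transcript via RT-PCR + capillary electrophoresis fluorescence. Positive direction vs DMSO baseline.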
Chain of Glucocorticoid receptor (Homo sapiens) (P04150 whole entry, looked up, the tested form may be a part): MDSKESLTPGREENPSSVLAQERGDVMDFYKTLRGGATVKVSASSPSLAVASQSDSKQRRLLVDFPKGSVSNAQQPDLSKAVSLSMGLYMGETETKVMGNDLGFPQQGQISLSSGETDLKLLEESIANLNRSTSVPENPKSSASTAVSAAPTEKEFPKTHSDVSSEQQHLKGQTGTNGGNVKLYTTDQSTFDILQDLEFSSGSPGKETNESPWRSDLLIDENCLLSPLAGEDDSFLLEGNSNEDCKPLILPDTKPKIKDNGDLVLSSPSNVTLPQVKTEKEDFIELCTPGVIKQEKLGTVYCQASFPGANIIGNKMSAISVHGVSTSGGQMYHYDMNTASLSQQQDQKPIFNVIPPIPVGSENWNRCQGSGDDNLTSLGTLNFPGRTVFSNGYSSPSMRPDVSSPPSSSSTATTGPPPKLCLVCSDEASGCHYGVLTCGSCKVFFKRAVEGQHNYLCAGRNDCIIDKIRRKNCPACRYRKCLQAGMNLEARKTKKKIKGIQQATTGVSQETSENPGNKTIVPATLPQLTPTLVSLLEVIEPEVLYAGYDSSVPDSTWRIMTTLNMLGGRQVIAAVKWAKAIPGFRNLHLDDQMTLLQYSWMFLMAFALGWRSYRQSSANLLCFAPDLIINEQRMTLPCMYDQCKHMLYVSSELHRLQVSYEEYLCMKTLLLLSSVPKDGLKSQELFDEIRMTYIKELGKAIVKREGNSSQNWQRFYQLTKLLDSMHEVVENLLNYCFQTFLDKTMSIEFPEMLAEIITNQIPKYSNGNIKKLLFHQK

The target of assay [15] is Bile acid receptor (Homo sapiens) (UniProt Q96RI1). The assay can be described thus: ATG_FXR_TRANS: Attagene TRANS-FACTORIAL HepG2 Assay for Farnesoid X Receptor (FXR) (AID 2282979; active means hit-call score of the fitted dose curve at least 0.9, where 1 is the maximum;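 further: hits raise reporter mRNA above DMSO so AC50 marks FXR activation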). Particulars: HepG2 Attagene TRANS FXR-GAL4 reporter transcription. Summed up:
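Transient transfection of HepG2 with multiplexed GAL4-UAS reporter units; exogenous FXR-GAL4 chimera. Dose 24 h → TriZol RNA → oligo(dT) RT → PCR, 6-FAM primer extension, HpaI cut → CE. Gain vs DMSO.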

The target of assay [16] is Estrogen receptor (Homo sapiens) (UniProt P03372). The assay can be described thus: ATG_ERa_TRANS: Attagene TRANS-FACTORIAL HepG2 Assay for human Estrogen Receptor alpha (ERa) (AID 2282970; active means hit-call score of the fitted dose curve at least 0.9, where 1 is the maximum). Particulars: HepG2 Attagene TRANS ERa GAL4 reporter, mRNA. In a few lines:
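Human liver HepG2, transient transfection of multiple GAL4-UAS reporter units; TRANS format (exogenous NR-Gal4 chimera). 24 h dosing. Readout: reporter mRNA, RT-PCR, 6-FAM primer extension, HpaI digest, capillary electrophoresis. Positive direction vs DMSO.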

Assay [17] deals with Hepatocyte nuclear factor 4-alpha (Homo sapiens) (UniProt P41235). The assay can be described thus: ATG_HNF4a_TRANS: Attagene TRANS-FACTORIAL HepG2 Assay for human Hepatocyte Nuclear Factor 4 alpha (HNF4a) (AID 2282982; active means hit-call score of the fitted dose curve at least 0.9, where 1 is the maximum). Particulars: HepG2 HNF4a transactivation reporter, mRNA readout. In a few lines:
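Cells used were human HepG2, transiently carrying GAL4-UAS reporter units read out against exogenous NR-GAL4 chimeras. Reporter transcript levels after 24 h dosing were quantified by fluorescent RT-PCR and capillary electrophoresis.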

For assay [18], the target named is Oxysterols receptor LXR-alpha (Homo sapiens) (UniProt Q13133). Kind of assay: ATG_LXRa_TRANS: Attagene TRANS-FACTORIAL HepG2 Assay for human Liver X Receptor alpha (LXRa) (AID 2282980; active means hit-call score of the fitted dose curve at least 0.9, where 1 is the maximum). Particulars: HepG2 Attagene TRANS reporter, LXRa transactivation. Summed up: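 Transfect HepG2 with GAL4-UAS multiplex reporter constructs (TRANS format, chimeric receptor-GAL4); treat 24 h; extract RNA, reverse-transcribe, PCR-amplify, FAM-label, HpaI-digest; resolve fragments by capillary electrophoresis. Upward response vs DMSO.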
Chain of Oxysterols receptor LXR-alpha (Homo sapiens) (Q13133 whole entry, looked up, the tested form may be a part): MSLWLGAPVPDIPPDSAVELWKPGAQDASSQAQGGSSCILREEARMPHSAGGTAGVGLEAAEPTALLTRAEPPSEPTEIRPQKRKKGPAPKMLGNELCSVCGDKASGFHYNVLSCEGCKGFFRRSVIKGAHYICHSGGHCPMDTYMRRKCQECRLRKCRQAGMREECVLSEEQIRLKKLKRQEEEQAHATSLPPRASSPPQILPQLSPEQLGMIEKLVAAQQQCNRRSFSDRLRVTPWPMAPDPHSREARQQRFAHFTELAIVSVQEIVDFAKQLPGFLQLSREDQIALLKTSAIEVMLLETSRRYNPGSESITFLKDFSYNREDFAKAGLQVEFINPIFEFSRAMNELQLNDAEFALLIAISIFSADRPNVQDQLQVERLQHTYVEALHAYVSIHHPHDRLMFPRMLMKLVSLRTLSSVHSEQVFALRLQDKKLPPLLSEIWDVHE

The target in assay [19] is Oxysterols receptor LXR-beta (Homo sapiens) (UniProt P55055). The assay can be described thus: ATG_LXRb_TRANS: Attagene TRANS-FACTORIAL HepG2 Assay for human Liver X Receptor beta (LXRb) (AID 2282981; active means hit-call score of the fitted dose curve at least 0.9, where 1 is the maximum). Particulars: HepG2 Attagene TRANS GAL4-LXRb reporter, mRNA. Summed up: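 In this TRANS format, exogenous chimeric NR-Gal4 protein activity, not endogenous factors, drives reporter expression in transfected human HepG2 cells. Exposure lasted 24 h; reporter mRNA was read by fluorescent capillary electrophoresis.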
Chain of Oxysterols receptor LXR-beta (Homo sapiens) (P55055 whole entry, looked up, the tested form may be a part): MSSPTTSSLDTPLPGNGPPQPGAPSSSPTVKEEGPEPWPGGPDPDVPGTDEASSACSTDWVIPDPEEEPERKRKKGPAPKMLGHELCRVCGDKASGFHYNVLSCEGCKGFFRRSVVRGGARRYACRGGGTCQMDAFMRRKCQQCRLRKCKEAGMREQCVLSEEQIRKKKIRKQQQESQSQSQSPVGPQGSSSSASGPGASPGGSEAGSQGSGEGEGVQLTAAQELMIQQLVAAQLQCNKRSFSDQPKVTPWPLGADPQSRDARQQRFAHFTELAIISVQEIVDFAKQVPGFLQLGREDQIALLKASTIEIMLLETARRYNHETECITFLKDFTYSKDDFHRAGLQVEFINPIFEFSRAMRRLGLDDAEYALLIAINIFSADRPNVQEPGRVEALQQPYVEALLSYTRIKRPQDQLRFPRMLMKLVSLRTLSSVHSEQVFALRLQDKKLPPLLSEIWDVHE

Assay [20] in a line: ATG_M_19_TRANS: Attagene TRANS-FACTORIAL HepG2 Assay for M19 Transcription Factor (Internal Marker) (AID 2282974; active means hit-call score of the fitted dose curve at least 0.9, where 1 is the maximum). Particulars: HepG2 Attagene TRANS-FACTORIAL M19 internal marker reporter. Summed up: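 24 h chemical exposure of transiently transfected HepG2 (MRTU library). RNA → oligo(dT) RT → PCR → 6-FAM labelling → HpaI cut → CE fluorescence. Positive-direction fit vs DMSO baseline; background internal-marker readout.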

Chain of Nuclear receptor subfamily 4 group A member 2 (Homo sapiens) (P43354 whole entry, looked up): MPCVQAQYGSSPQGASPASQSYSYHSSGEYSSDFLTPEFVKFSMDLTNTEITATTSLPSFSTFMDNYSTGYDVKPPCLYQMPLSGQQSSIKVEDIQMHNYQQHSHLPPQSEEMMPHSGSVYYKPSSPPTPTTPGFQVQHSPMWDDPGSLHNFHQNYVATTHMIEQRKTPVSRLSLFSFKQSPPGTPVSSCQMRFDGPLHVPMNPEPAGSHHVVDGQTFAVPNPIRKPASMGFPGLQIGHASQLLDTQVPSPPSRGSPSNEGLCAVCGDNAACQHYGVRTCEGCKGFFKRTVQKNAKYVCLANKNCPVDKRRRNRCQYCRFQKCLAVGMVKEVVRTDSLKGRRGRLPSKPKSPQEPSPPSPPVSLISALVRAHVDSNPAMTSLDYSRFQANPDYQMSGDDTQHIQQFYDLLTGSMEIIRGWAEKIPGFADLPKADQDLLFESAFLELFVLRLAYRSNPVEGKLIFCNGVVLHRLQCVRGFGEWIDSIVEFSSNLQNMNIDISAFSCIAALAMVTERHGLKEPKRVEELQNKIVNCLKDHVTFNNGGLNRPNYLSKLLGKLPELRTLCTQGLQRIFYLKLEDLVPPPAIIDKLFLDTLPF
Chain of Transcriptional activator Myb (Homo sapiens) (P10242 whole entry, looked up): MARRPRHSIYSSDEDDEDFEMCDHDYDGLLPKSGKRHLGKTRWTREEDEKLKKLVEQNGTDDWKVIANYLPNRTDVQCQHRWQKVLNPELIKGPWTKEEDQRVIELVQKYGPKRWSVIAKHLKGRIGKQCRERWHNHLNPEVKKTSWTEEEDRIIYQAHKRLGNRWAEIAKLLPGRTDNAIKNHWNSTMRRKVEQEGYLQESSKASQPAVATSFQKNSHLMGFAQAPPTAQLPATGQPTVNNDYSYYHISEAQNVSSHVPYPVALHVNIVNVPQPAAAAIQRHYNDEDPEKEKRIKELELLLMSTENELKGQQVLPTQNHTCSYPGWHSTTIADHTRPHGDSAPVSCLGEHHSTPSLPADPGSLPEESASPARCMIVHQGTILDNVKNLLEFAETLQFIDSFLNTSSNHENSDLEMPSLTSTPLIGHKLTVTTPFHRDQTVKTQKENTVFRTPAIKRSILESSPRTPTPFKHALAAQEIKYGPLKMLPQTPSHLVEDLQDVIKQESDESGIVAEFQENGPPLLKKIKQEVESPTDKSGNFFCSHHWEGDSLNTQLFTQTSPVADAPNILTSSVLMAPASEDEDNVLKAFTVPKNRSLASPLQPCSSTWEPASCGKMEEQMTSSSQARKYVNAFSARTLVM
Chain of Myc proto-oncogene protein (Homo sapiens) (P01106 whole entry, looked up): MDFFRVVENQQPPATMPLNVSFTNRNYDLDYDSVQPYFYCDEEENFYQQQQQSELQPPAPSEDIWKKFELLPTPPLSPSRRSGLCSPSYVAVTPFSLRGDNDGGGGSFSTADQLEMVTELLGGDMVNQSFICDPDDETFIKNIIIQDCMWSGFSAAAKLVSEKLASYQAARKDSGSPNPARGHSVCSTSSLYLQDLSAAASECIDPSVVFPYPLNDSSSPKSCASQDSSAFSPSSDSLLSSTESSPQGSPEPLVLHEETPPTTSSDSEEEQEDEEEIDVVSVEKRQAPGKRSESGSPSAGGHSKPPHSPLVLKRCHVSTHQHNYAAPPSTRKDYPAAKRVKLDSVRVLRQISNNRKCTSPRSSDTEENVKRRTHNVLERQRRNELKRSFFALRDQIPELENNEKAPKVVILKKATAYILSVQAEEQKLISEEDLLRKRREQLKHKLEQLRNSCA
Chain of Nuclear respiratory factor 1 (Homo sapiens) (Q16656 whole entry, looked up): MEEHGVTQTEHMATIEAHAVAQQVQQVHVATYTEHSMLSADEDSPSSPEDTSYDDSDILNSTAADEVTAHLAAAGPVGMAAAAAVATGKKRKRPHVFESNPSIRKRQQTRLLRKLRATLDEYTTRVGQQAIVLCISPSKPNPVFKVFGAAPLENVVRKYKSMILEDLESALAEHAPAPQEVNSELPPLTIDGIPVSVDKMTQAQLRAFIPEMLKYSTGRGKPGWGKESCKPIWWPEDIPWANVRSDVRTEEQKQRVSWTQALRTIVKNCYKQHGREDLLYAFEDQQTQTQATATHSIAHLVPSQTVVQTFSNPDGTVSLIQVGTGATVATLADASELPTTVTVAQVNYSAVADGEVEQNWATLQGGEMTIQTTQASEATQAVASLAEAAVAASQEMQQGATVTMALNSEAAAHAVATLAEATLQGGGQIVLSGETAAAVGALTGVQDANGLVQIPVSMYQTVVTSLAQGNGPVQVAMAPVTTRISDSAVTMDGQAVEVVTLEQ
Chain of Bile acid receptor (Homo sapiens) (Q96RI1 whole entry, looked up, the tested form may be a part): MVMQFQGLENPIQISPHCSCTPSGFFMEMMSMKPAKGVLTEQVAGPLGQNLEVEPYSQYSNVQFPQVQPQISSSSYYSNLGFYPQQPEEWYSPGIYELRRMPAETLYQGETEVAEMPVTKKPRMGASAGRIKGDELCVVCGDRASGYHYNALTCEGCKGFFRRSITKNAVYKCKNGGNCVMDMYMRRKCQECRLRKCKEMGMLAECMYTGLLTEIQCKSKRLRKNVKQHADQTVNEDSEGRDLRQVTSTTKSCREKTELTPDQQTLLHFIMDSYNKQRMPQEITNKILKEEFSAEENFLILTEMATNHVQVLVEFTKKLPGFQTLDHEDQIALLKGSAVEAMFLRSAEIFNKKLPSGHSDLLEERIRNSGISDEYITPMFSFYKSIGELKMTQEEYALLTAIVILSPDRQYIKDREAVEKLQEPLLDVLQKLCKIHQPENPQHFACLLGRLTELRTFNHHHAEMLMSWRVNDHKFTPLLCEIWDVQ
Chain of Nuclear receptor subfamily 1 group I member 3 (Homo sapiens) (Q14994 whole entry, looked up, the tested form may be a part): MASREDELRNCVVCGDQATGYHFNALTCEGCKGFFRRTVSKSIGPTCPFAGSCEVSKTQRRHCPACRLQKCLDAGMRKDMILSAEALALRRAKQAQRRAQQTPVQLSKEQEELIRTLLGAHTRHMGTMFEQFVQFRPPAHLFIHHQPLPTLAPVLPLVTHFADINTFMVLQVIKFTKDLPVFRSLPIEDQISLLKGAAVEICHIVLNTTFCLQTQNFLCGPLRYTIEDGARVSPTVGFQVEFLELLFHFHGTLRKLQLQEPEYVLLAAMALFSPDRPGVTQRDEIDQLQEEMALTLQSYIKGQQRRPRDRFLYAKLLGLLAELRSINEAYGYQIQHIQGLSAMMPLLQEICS

With `CC(C)(C)c1ccccc1`, the result in assay [1], in assay [2], in [3], in [4], in assay [5] and in assay [6] was inactive. Moreover, the call in [7], in [8], in assay [9], in assay [10], in [11] and in [12] was inactive.
As for `CCCCCCC(CCCCCCCCCCC(=O)OCC(COC(C)=O)OC(C)=O)OC(C)=O` (stereo not drawn), the result in assay [13], in [1], in assay [4], in assay [14], in assay [15] and in assay [6] was inactive. Besides, the result in [9], in [10], in assay [11] and in assay [12] was inactive.
For `Oc1ccc(O)cc1`, the compound was classed as inactive in assay [13], in [1], in assay [17], in [6], in assay [7] and in assay [8]. The compound was classed as inactive in assay [9], in assay [10], in [11] and in assay [12]. For the same compound, the half-maximal activity concentration (AC50) in assay [16] is 59.9 µM (active); in assay [4], 114 µM (active).
Consider `CC(N)=O`, for which the result in assay [13], in [1], in [4], in assay [14], in assay [18] and in assay [19] was inactive. Moreover, the call in [6], in assay [7], in assay [8], in assay [9], in assay [10] and in assay [11] was inactive. For the same compound, the result in assay [12] was inactive.
On to `CC(=O)O`, for which the call in assay [13], in assay [1], in [4], in assay [20], in [6] and in [7] was inactive. Besides, the call in [8], in assay [9], in assay [10], in assay [11] and in [12] was inactive.
